Assay results from PubChem BioAssay (EPA / NIEHS).
Results filed as inconclusive are left out. Calls of active or inactive are those of the source. Rule for the calls: active = hit-call score of the fitted dose curve at least 0.9, where 1 is the maximum; inconclusive = response in the unintended direction; inactive = score below 0.9.

target: chimpanzee Androgen Receptor (AR), AR (gene 747460) (UniProt O97775); test: NVS_NR_cAR: NovaScreen (NVS) Nuclear Receptor Binding Assay for chimpanzee Androgen Receptor (AR) (AID 2283346);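 note: radioligand displacement from AR measured by scintillation counting in a cell-free assay; a loss of bound radioligand signal versus DMSO counts as binding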
Sequence (O97775 whole entry, looked up): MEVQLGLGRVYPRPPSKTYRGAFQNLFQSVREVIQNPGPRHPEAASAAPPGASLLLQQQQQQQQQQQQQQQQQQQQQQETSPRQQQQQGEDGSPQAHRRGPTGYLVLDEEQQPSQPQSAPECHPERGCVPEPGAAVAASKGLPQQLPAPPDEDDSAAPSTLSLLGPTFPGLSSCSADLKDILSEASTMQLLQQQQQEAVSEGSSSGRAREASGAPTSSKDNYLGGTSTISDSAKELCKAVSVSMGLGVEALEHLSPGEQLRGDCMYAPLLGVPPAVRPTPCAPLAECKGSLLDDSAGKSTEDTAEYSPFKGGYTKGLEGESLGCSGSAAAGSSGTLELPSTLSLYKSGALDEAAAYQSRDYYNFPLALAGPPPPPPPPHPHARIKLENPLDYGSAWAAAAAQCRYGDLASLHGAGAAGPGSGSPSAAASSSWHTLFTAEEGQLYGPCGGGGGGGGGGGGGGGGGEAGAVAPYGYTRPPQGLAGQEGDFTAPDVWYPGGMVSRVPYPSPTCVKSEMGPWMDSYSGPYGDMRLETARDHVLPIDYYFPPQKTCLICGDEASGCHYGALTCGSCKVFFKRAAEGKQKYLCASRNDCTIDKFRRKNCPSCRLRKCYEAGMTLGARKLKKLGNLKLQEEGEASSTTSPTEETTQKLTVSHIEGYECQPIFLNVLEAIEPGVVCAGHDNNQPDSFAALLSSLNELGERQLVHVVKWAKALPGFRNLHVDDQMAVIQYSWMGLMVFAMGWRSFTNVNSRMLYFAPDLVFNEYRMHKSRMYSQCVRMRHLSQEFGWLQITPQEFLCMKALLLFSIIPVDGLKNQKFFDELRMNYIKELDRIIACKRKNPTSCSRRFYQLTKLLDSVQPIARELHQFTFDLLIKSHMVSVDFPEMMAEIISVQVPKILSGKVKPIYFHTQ
Outline: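 Cell-free competition binding with insect-cell (Sf9/Sf21) extracted chimpanzee AR; scintillation signal from lysate at 72 h. Screened in duplicate at 25 uM, then concentration-response for actives; fitting relative to DMSO.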

SMILES | outcome | AC50
O=c1[nH]nnc2ccccc12 | inactive | –
C#C[C@]1(O)CC[C@H]2[C@@H]3CCC4=Cc5oncc5C[C@]4(C)[C@H]3CC[C@@]21C | inactive | –
CCCCCCCCCCCCCCCC(=O)OC[C@H](O)[C@H]1OC(=O)C(O)=C1O | inactive | –
O=Nc1ccc(Nc2ccccc2)cc1 | inactive | –
Cc1ccc(C(C)C)cc1O | – | 10.6 µM (active)
CC(C)=CCCC(C)=CCCC(C)=CCO | inactive | –
O=C1OC2(c3cc(Br)c(O)c(Br)c3Oc3c2cc(Br)c(O)c3Br)c2c(Cl)c(Cl)c(Cl)c(Cl)c21 | inactive | –
CC(=O)O[C@]1(C(C)=O)CC[C@H]2[C@@H]3C[C@H](C)C4=CC(=O)CC[C@]4(C)[C@H]3CC[C@@]21C | – | 0.422 µM (active)
CCN(CC)c1ccc(C(=C2C=CC(=[N+](CC)CC)C=C2)c2ccc(S(=O)(=O)O)cc2S(=O)(=O)[O-])cc1 | inactive | –
O=C1C(c2[nH]c3ccc(S(=O)(=O)O)cc3c2O)=Nc2ccc(S(=O)(=O)O)cc21 | inactive | –
C=CC(C)(O)CCC=C(C)CCC=C(C)C (stereo unspecified) | inactive | –
